# High-throughput results (PubChem BioAssay)
# Marburg entry inh: blocks Marburg virus binding to or entry into cells. Marburg virus pseudotyped entry inhibition, cell reporter. Potency, µM (highest dose often 37.8 µM), for inactives: at the top dose activity change, negative = inhibition, most hits filed as inhibitors. 1.8% of 300,000 active; calls by dose curve; tested in HEK293 cells
# RE007 growth inh: less growth of the S. pombe RE007 Vpr strain. S. pombe RE007 Vpr strain, BacTiter-Glo ATP luminescence, 24 h. Potency, µM (top dose mostly 92.2 µM), inactives show at the highest dose activity change, negative = less growth, hits mostly inhibitors. 0.21% of 360,000 active; active = well fitted falling curve with a large enough effect; inconclusive = small, poorly fitted or top-dose-only effect; inactive = no such curve, though single readings can be large or run the other way; note: nearly all actives have a fitted effect of over 50% in size
#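 Fission yeast strain RE007, carrying one chromosomally integrated HIV-1 vpr copy, was seeded at OD 0.01 in PMG+AL medium with 23 nL pinned compound. After 24 h at 30 °C and 99% humidity, viability was read by BacTiter-Glo luminescence.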
# FMDV antiviral: antivirals against foot and mouth disease virus. FMDV antiviral cell-based qHTS. Potency, µM (top dose mostly 57.9 µM), for the others: at the top dose activity change, negative = inhibition, usual class: inhibitors. 1.2% of 410,000 active; calls by dose curve; tested in HEK293T cells; note: read-out not given here; nearly all actives have a fitted effect of over 45% in size
# HCV inhibitor: blocks hepatitis C virus | 3.4% of 340,000 active | Huh7.5.1 HCVcc-Cre infection, luciferase reporter, 44 h | AID 651820 | Potency, µM (titrated, usually from 41.8 µM), for inactives: at the top dose activity change, negative = inhibition, usual class: inhibitors
#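 Infectious HCVcc-Cre (~0.5 moi) was added to cells just after compound, with cells seeded 4 h earlier at 1,000 per well. Luciferase activity after 44 h culture reported infection; substrate was incubated 15 min at room temperature before reading.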
# Lassa entry inh: inhibitors of Lassa virus binding or cell entry | Lassa virus pseudotype entry inhibition, cell reporter | Potency, µM (series often up to 37.9 µM), without a hit: at the top dose activity change, negative = inhibition, hits mostly inhibitors | 1.2% of 300,000 active | AID 540256; calls by dose curve; tested in HEK293 cells; note: nearly all actives have a fitted effect of over 50% in size
# Sm TGR block: inhibitors of Schistosoma mansoni thioredoxin glutathione reductase; Q962Y6; purified TGR, DTNB reduction, TNB absorbance 405 nm; Potency, µM (series often up to 114 µM), inactives show top-dose activity change, negative = inhibition, actives largely listed as inhibitors; 3% of 360,000 active; note: nearly all actives have a fitted effect of over 60% in size
#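 Kinetic colorimetric format: TGR-catalysed, NADPH-driven DTNB reduction monitored via TNB absorbance. Enzyme dispensed at 20 nM; compound exposure 15 min at room temperature before reaction start.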
# * = called active by the depositor; ? = inconclusive; / = no result given; ! = repeats disagree; [ ] = remark or other dose. Sampled rows, rich in hits. Any-hit rate of the full collection: about 7.2%. Unless noted, calls come from the whole dose curve; as a rule, active = well fitted curve in the direction sought with a large enough effect; inconclusive = small, poorly fitted or top-dose-only effect, or another doubt; inactive = no such curve, though single readings can be large; an effect the other way counts as inactive or inconclusive. % is set by controls: 0 for no effect and ±100 for the full control effect; potency is the fitted concentration of half-maximal effect.
SMILES,Marburg entry inh,RE007 growth inh,FMDV antiviral,HCV inhibitor,Lassa entry inh,Sm TGR block
CCCCCC#CCC#CCC#CCC#CCCCC(=O)O,-26%,/,-11%[6.7 µM],-12%[8.37 µM],2%,20µM*
CCC[C@@H]1Cc2c(sc3ncnc(N)c23)CO1,18%,/,/,/,/,/
CCCCOc1cccc(-c2nnc(NC(=O)CSc3ccc(C)cc3)s2)c1,2%,7%,-11%,13%,0.32µM*,1%
Cc1c(/C=N/NC(=O)c2ccccc2O)c2ccccn2c1C(=O)c1ccc(F)cc1,11µM*,3%,25µM*,?,?,1%
CC(=O)c1cccc(NC(=O)C2CCN(S(=O)(=O)c3ccc4c(c3)CCCN4C(C)=O)CC2)c1,/,/,-23%,/,-24%[46.1 µM],-10%
CCCCCCCCCCCCCC(=O)O[C@@H]1[C@@H](C)[C@@]2(O)[C@@H](C=C(CO)C[C@@]3(O)C(=O)C(C)=C[C@@H]23)C2C(C)(C)[C@@]21OC(C)=O (stereo partly specified),22µM*,/,/,/,6.5µM*,/
CC(NC(=O)C1CC1)c1nnc2n1CCN(Cc1cccc(F)c1F)CC2 (stereo unspecified),/,/,-1%,/,/,/
Cc1cc(C)cc(NC(=O)c2cc(S(=O)(=O)N3CCCCC3)c[nH]2)c1,/,/,14%,/,?,-1%
COc1ccc(CNC(=O)CSc2nc3ccsc3c(=O)n2Cc2ccccc2Cl)cc1,-7%[46.1 µM],/,4%,/,7%[46.1 µM],-5%
N#CCCN(C(=O)CCl)c1cccc(Cl)c1,/,1%,?,?,/,7.1µM*
CC(=O)Oc1cc2c(c(C)c1OC(C)=O)CC=C1[C@]3(C)CC[C@]4(C)CC[C@@](C)(C(=O)O)CC4[C@]3(C)CC[C@]12C (stereo partly specified),/,/,35µM*,/,/,/
CCOC(=O)C1=C(C)N(c2ccc(OCC)cc2)C(=O)/C1=C\c1ccco1,1%[46.1 µM],12%,-10%,?,-3%,18µM*
Cc1cc2nn(-c3ccc(Cl)cc3)nc2cc1N,/,/,-21%,-27%,/,-28%
COc1nnc(-c2ccc(N3CCCCC3)c(NC(=O)c3ccc(Cl)cc3)c2)c2ccccc12,-1%[46.1 µM],/,?,/,2%[46.1 µM],10%
CCOc1ccc(NC(=O)N(C(C)C)C2CCN(C(C)=O)CC2)cc1,/,/,-17%,/,14%[46.1 µM],14%
Oc1ccc(NCc2cccs2)cc1,?,-15%,27%,7%,?,50µM*
CCC(=O)N1CCc2cc(Br)cc(S(=O)(=O)N3CCCC(C(=O)NCc4ccc(C)cc4)C3)c21 (stereo unspecified),-1%[46.1 µM],/,-2%,/,-35%[46.1 µM],9%
COc1ccc2cc3cc(C(=O)NCc4ccc5c(c4)OCO5)oc3nc2c1,?,2%,2%,-7%,0.82µM*,-20%
OC(COc1ccccc1)CN1CCCCCC1 (stereo unspecified),?,-4%,-9%,-21%,-24%,-3%
Cc1ccccc1NS(=O)(=O)c1ccc(C(=O)NCC2(N3CCOCC3)CCCCC2)cc1,/,2%,-2%,-26%,/,/
CCOC(=O)N1CCN(c2ncc3c(n2)CC(c2ccccc2O)CC3=O)CC1 (stereo unspecified),2%[46.1 µM],/,22µM*,/,?,5%
S=C(Nc1ccccc1)Nc1nccs1,14µM*,/,34%,?,15µM*,11µM*
COc1ccc(OC)c(N2C(=O)c3cccnc3C2=O)c1,7%[46.1 µM],5%,-3%,9%,-1%[46.1 µM],-1%
Cc1cc(NC(=O)CSc2nc(C(C)C)nc3ccccc23)no1,?,52%,?,13µM*,?,-3%
O=C(Nc1ccc(N2CCN(c3ncccc3C(F)(F)F)CC2)nc1)c1cccs1,13µM*,-29%,13µM*,11µM*,11µM*,15%
SMILES,Marburg entry inh,RE007 growth inh,FMDV antiviral,HCV inhibitor,Lassa entry inh,Sm TGR block
Cc1ccc(-c2nc(CS(=O)CC(=O)NC3CCC(C)CC3)c(C)o2)cc1 (stereo unspecified),/,-7%,9%,-10%,/,14µM*
Cc1nc2ccn(Cc3ccco3)c(=O)c2cc1C(=O)N1CCN(c2ccccc2F)CC1,/,/,-9%,/,0%[46.1 µM],-1%
CCc1[nH]nc2c1C(C(C)C)C(C#N)=C(N)O2 (stereo unspecified),1%,1%,32µM*,15%,17%,-4%
COc1ccc(/C=C2\SC(=O)NC2=S)cc1OC,?,-21%,5%,?,7%,18µM*
N=C(C[C@@H](O)COc1ccccc1-c1ccccc1)N1CCCCC1,/,/,-30%,/,/,/
CCOc1ccc(-c2cnc(NCc3cccc4ccccc34)n2CCOC)cc1,?,13%,-29%,10µM*,?,5%
CN1CCc2c(sc3nc(SCC(N)=O)n(-c4ccc(Cl)cc4)c(=O)c23)C1,/,-10%,-22%,?,/,?
CCc1ccccc1NC(=O)Cn1nnc(C(=O)NCc2ccccc2Cl)c1N,/,/,2%,/,13%[46.1 µM],-5%
O=C(Cc1cccc2ccccc12)Nc1nnc(-c2cccc([N+](=O)[O-])c2)s1,12%,-7%,2%,2%[8.37 µM],0%,-9%
COc1ccc(-c2csc(NC(=O)C3CCN(C(=O)c4ccc(F)cc4)CC3)n2)cc1OC,?,7%,35µM*,/,16µM*,1%
CCc1ccc(-c2cc(C)no2)cc1S(=O)(=O)N1CCN(c2ccc(F)cc2)CC1,/,1%,?,5µM*,/,-9%
COc1ccc(Oc2c(C)oc3cc(OC(=O)N(C)C)ccc3c2=O)cc1,/,-2%,-20%,-11%,/,22µM*
CCn1c(SCC(=O)c2ccccc2)nc2sc3c(c2c1=O)CCN(C)C3,?,-9%,-10%,?,-3%,18µM*
COc1ccc(-c2cc(C(F)(F)F)nc(NCc3ccc(Cl)cc3)n2)cc1,-1%[46.1 µM],/,-27%,/,-10%[46.1 µM],3%
CN1CCc2c(sc3nc(SCC(N)=O)n(-c4ccccc4)c(=O)c23)C1,-4%,-4%,5%,?,-8%,?
CCN(CCCNS(=O)(=O)c1cc(-c2cc(C)no2)ccc1C)Cc1ccccc1,/,4%,22%,13µM*,/,-13%
CC(=O)c1ccc(S(=O)(=O)NCCCC(=O)N(C)Cc2ccc3c(c2)OCO3)cc1,/,13%,-7%,2%,/,16µM*
CCC1=C/C(=C/c2sc3ccccc3[n+]2CC)CC(C)(C)C1,-33%[46.1 µM],-12%,?,?,4%[46.1 µM],1.8µM*
CC1=NN(C(N)=S)C(=O)C1N=Nc1ccc([N+](=O)[O-])cc1 (stereo unspecified),19%[46.1 µM],3%,-42%,6%,30%,-8%
COc1nc(-c2ccccc2)cc(-c2ccc(OC)c(OC)c2)n1,?,-19%,-23%,1.8µM*,-19%,4%
O=C(COc1ccc(S(=O)(=O)N2CCCCC2)cc1)N1CCN(Cc2ccccc2)CC1,?,-9%,-25%,?,?,28µM*
